Measurements taken from PubChem BioAssay (NCATS).
Inconclusive results are not listed. The source made the active and inactive calls. Calls follow the shape of the dose curve; as a rule, active = well fitted inhibition curve with a large enough effect; inconclusive = small, poorly fitted or top-dose-only effect; inactive = flat fitted curve, though single readings scatter.

tested on: HEK293; experiment: Cytotoxic Profiling of Annotated Libraries Using Quantitative High-Throughput Screening (AID 1296008); settings: Five cell lines viability, CellTiter-Glo ATP luminescence, 48-72 h; max response: hits give low values; also: nearly all actives have a fitted effect of over 60% in size
Description: Cell-based phenotypic screening is a commonly used approach to discover biological pathways, novel drug targets, chemical probes and high-quality hit-to-lead molecules. Many hits identified from high-throughput screening campaign are ruled out through a series of follow-up potency, selectivity/specificity, and cytotoxicity assays. Prioritization of molecules with little or no cytotoxicity for a more in-depth downstream evaluation influence the future direction of projects, so cytotoxicity profiling of the screening libraries at early stage is essential for increasing the likelihood of candidate success. […] For the annotated library, we also examined the primary targets and mechanistic pathways regularly associated with cell death. To our knowledge, this is the first study to use high-throughput screening to profile large libraries for cytotoxicity assessment in both normal and cancer cell lines. In summary, the results generated here constitutes a valuable resource for the scientific community and provides insight on identifying cytotoxic compounds with particular mechanisms of action, and prioritizing compounds with suitable cytotoxicity profile for further evaluation.
A pintool (Kalypsys) was used to transfer 23 nL of compound solution to the 1536-well assay plates. After 48 or 72 hr incubation at 37 degree Celsius, 5% CO2 and 95% humidity, 2.5 uL of CellTiter-Glo (Promega) was dispensed into each well using a dispenser (Aspect Automation, St. Paul, MN) with solenoid valves (Lee Valves, Westbrook CT). Plates were left at room temperature for 10 min before imaging the ATP-coupled luminescence using a ViewLux microplate imager (PerkinElmer, Waltham, MA).
% is scaled to controls: 0 for no effect and ±100 for the full control effect.

| SMILES | max response | outcome |
| --- | --- | --- |
| C=CCc1ccc(O[C@@H]2O[C@H](CO)[C@@H](O)[C@H](O)[C@H]2O)c(O[C@@H]2O[C@H](CO)[C@@H](O)[C@H](O)[C@H]2O)c1 | -0.299% (inactive) |  |
| C=C1C(=O)O[C@@H]2/C=C(\C)CC/C=C(\C(=O)O[C@@H]3O[C@H](CO)[C@@H](O)[C@H](O)[C@H]3O)CC[C@@H]12 | -0.494% (inactive) |  |
| C[C@@H]1O[C@@H](O[C@H]2[C@H](OC(=O)[C@]34CCC(C)(C)C[C@H]3C3=CCC5[C@@]6(C)C[C@@H](O)[C@@H](O[C@@H]7O[C@H](CO)[C@@H](O)[C@H](O)[C@H]7O)[C@@](C)(CO)C6[C@H](O)C[C@@]5(C)[C@]3(C)CC4)OC[C@H](O)[C@@H]2O)[C@H](O)[C@H](O[C@@H]2OC[C@](O)(CO)[C@H]2O)[C@H]1O[C@@H]1OC[C@@H](O)[C@H](O[C@H]2O[C@H](C)[C@@H](O)[C@H](O)[C@@H]2O)[C@H]1O (stereo not given in full) | 4.64% (inactive) |  |
| CC(=O)O[C@@H](C[C@@H]1C=C(C)C(=O)O1)[C@H](C)[C@H]1CCC2[C@@]3(C)CC[C@H](O[C@@H]4O[C@H](CO)[C@@H](O)[C@H](O)[C@H]4O[C@@H]4O[C@@H](C)[C@H](O)[C@@H](O)[C@H]4O)C(C)(C)C3CC[C@@]2(C)[C@@]12COC(=O)C2 (stereo not given in full) | -15.8% (inactive) |  |
| CC(C)=CCC/C(C)=C/CO[C@@H]1O[C@H](CO[C@@H]2O[C@@H](CO)[C@H](O)[C@H]2O)[C@@H](O)[C@H](O)[C@H]1O | -7.37% (inactive) |  |
| O=C(O)c1ccnc2cc(-c3nc4ccccc4n3CCN3CCCCC3)sc12 | 2.48% (inactive) |  |
| CC12CC(O)C(O)C=C1c1cc(O)cc(O)c1C(=O)O2 (stereo not given) | -7.31% (inactive) |  |
| O=C(/C=C/c1ccc(O)cc1)OC[C@@]1(O)C=C[C@@H]2C(C(=O)O)=CO[C@@H](O[C@@H]3O[C@H](CO)[C@@H](O)[C@H](O)[C@H]3O)[C@@H]21 | -5.68% (inactive) |  |
| CC(=O)c1[nH]cc(CCC(=O)O)c1CC(=O)O | -1.24% (inactive) |  |
| C=C1CC[C@@H]2[C@](C)(CO)[C@H](O[C@@H]3O[C@H](CO)[C@@H](O)[C@H](O)[C@H]3O)CC[C@@]2(C)[C@@H]1C/C=C1/C(=O)OC[C@H]1O | -5.74% (inactive) |  |
| C[C@H]1[C@H](C)CC[C@]2(C(=O)O)CC[C@]3(C(=O)O)C(=CCC4[C@@]5(C)CC[C@H](O[C@@H]6O[C@@H](C)[C@H](O)[C@@H](O)[C@H]6O)C(C)(C)C5CC[C@]43C)[C@H]12 (stereo not given in full) | -0.583% (inactive) |  |
| C=C(CO)C(=O)O[C@H]1C[C@@]23O[C@@H]2CC/C(=C/[C@H]2OC(=O)C(=C)[C@H]12)CO[C@H]3O | -24.8% (inactive) |  |
| COc1c(C)c(OCC=C(C)C)cc2c1CNC2=O | -5.13% (inactive) |  |
| Oc1ccc2c(-c3c(-c4ccccn4)nn4c3CCC4)ccnc2c1 | -21.7% (inactive) |  |
| COc1ccc(C2(O)c3ccccc3NC(=O)C2OC)cc1 (stereo not given) | 1.57% (inactive) |  |
| O=C(O)[C@H](Cc1ccccc1)Oc1ccc(-c2ccccc2)cc1 | 4.06% (inactive) |  |
| C[C@@H]1O[C@@H](O[C@H]2[C@H](OC(=O)[C@]34CCC(C)(C)C[C@H]3C3=CCC5[C@@]6(C)CC[C@H](O[C@@H]7O[C@H](CO[C@@H]8OC[C@H](O)[C@H](O)[C@H]8O)[C@@H](O)[C@H](O)[C@H]7O)C(C)(C)C6CC[C@@]5(C)[C@]3(C)C[C@H]4O)OC[C@@H](O)[C@@H]2O)[C@H](O)[C@H](O[C@@H]2OC[C@](O)(CO)[C@H]2O)[C@H]1O[C@@H]1OC[C@H](O)[C@H](O[C@@H]2OC[C@@H](O)[C@H](O)[C@H]2O)[C@H]1O (stereo not given in full) | -12.4% (inactive) |  |
| CC(C)=C1CC2C(CCC2(C)O)C(C)(O)CC1=O (stereo not given) | -3.11% (inactive) |  |
| C=C(C)C(O)COc1ccc(CC(=O)O)cc1 (stereo not given) | 2.49% (inactive) |  |
| CCC(C)/C=C(C)/C=C/C1=CC2=C(Cl)C(=O)C(C)(OC(C)=O)C(=O)C2=CN1C(CC(=O)O)C(=O)O (stereo not given) | 4.62% (inactive) |  |

| SMILES | max response | outcome |
| --- | --- | --- |
| CC1(CO)CC(O)C2(C)CCC3(C)C(=CCC4C5(C=O)CCC(OC6OC(C(=O)O)C(O)C(O)C6OC6OC(C(=O)O)C(O)C(O)C6O)C(C)(C)C5CCC43C)C2C1 (stereo not given) | -10.9% (inactive) |  |
| CC1(C)CCCC2(C)c3c4c(c(=O)oc(=O)c3=CCC12)=CCC1C(C)(C)CCCC41C (stereo not given) | 2.74% (inactive) |  |
| CC[C@H](C)[C@H](NC(=O)[C@H](Cc1ccc(O)cc1)NC(=O)[C@@H](N)C(C)C)C(=O)N[C@@H](Cc1cnc[nH]1)C(=O)N1CCC[C@H]1C(=O)N[C@@H](Cc1ccccc1)C(=O)O | 0.716% (inactive) |  |
| CC[C@@H]1[C@H]2CCCCN3C(=O)C[C@H]([C@@H]4[C@H]1OC(=O)[C@H]4C)[C@@H]23 | -4.7% (inactive) |  |
| CC1(C)CC[C@]2(C(=O)O)CC[C@]3(C)C(=CCC4[C@@]5(C)CC[C@H](O[C@@H]6O[C@H](C(=O)O)[C@@H](O)[C@H](O[C@@H]7O[C@H](CO)[C@H](O)[C@H](O)[C@H]7O)[C@H]6O[C@@H]6O[C@H](CO)[C@@H](O)[C@H](O)[C@H]6O)C(C)(C)C5CC[C@]43C)[C@@H]2C1 (stereo not given in full) | -6.56% (inactive) |  |
| CCNC(=O)OC1CCN(c2nncc3cc(OC)c(OC)cc23)CC1 | 2.54% (inactive) |  |
| CN1CCc2cc(Cl)c(O)cc2[C@@H](c2cccc3c2OCC3)C1 | -11.4% (inactive) |  |
| O=C(OCC1=CC(Cl)C(O)C(OC(=O)c2ccccc2)C1O)c1ccccc1 (stereo not given) | -7.58% (inactive) |  |
| C=C1CC/C=C(/CO)C(=O)C[C@@H]2[C@@H]1C[C@@]2(C)COC(C)=O | -4.3% (inactive) |  |
| CCC(C)C(=O)O[C@H]1C[C@](C)(O)[C@]23OC(C)(C)[C@H](C[C@H](OC(=O)c4ccccc4)[C@]2(COC(C)=O)[C@H]1OC(=O)C(C)CC)[C@H]3OC(C)=O (stereo not given in full) | -12.8% (inactive) |  |
| O=C1C[C@@]2(C(=O)N1)C(=O)N(Cc1ccc(Br)cc1F)C(=O)c1cccn12 |  | inactive |
| C=C[C@H]1[C@H](O[C@@H]2O[C@H](CO)[C@@H](O)[C@H](OC(=O)/C=C/c3ccc(O)c(OC)c3)[C@H]2O)OC=C2C(=O)OCC[C@]21O | -3.81% (inactive) |  |
| CN1CCN(C2=Nc3ccccc3Nc3ccc(O)cc32)CC1 | -1.86% (inactive) |  |
| COc1cnc(-c2ccc(Cn3c(CC(C)(C)C(=O)O)c(SC(C)(C)C)c4cc(OC[C@@H]5Cc6ccccc6N5C(C)=O)ccc43)cc2)nc1 | -2.16% (inactive) |  |
| CC(=O)OC1C(O)C(C)(O)C(/C=C/C(=O)O)C2(C)CCCC(C)(C)C12 (stereo not given) | 0.298% (inactive) |  |
| C=C1CC2C(C)(CCC(=O)O)C(C(C)(C)O)CCC2(C)C2(C(=O)OC)C(=O)C(C)(O)C(=O)C12C (stereo not given) | -13.4% (inactive) |  |
| COc1cc(/C=C/C(=O)OCC2OC(OC3(CO)OC(CO)C(O)C3O)C(O)C(O)C2O)ccc1O (stereo not given) | 0.768% (inactive) |  |
| CC(=O)O[C@@H]1[C@@H](O)[C@H](C)O[C@@H](O[C@H]2[C@@H]3C=CO[C@@H](O[C@@H]4O[C@H](CO)[C@@H](O)[C@H](O)[C@H]4OC(C)=O)[C@@H]3[C@@]3(CO)O[C@@H]23)[C@@H]1OC(=O)/C=C/c1ccc(O)cc1 | 2.14% (inactive) |  |
| CC(C)C1CCC(CO)=CC1/C=C(\CO)C(=O)OCC1(O)CCC(C(C)C)C2C=C(C(=O)O)COC(=O)C21 (stereo not given) |  | inactive |
| C/C=C1\[C@H](O[C@@H]2O[C@H](CO)[C@@H](O)[C@H](O)[C@H]2O)OC=C(C(=O)OCCc2ccc(O)cc2)[C@H]1CC(=O)OCCc1ccc(O)cc1 | -2.9% (inactive) |  |
